Reference: PubChem BioAssay (EPA / NIEHS)
Results filed as inconclusive are left out. Active and inactive are the calls of the source. The calls were made as follows, unless noted: active = hit-call score of the fitted dose curve at least 0.9, where 1 is the maximum; inactive = score below 0.9.

What was measured:
[1] = molecular target: Nuclear respiratory factor 1 (Homo sapiens) (UniProt Q16656); assay: ATG_NRF1_CIS: Attagene CIS-FACTORIAL HepG2 Assay for human Nuclear Respiratory Factor 1 (NRF1) Orphan Gene (AID 2282987); conditions: HepG2 NRF1 cis-element reporter, Attagene multiplex; actives raise or lower the signal
Nuclear respiratory factor 1 (Homo sapiens), sequence (Q16656 whole entry, looked up): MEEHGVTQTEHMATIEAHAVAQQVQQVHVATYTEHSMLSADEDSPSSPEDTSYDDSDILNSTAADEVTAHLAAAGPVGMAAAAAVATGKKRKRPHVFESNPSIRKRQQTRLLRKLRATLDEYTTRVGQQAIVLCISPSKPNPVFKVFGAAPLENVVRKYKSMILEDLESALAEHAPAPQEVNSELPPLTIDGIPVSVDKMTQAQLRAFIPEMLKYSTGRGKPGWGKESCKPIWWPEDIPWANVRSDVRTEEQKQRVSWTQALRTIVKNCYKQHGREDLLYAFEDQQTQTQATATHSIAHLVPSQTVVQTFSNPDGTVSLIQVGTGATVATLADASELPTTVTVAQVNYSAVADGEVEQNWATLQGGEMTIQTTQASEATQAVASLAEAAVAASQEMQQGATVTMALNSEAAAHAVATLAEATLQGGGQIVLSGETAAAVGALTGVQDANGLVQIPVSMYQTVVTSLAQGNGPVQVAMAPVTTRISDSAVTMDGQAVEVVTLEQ
Summary of the method: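 Reporter mRNA induction or loss in HepG2 cells after 24 h dosing; cis-regulated reporter constructs report endogenous transcription-factor activity. Quantified by RT-PCR/capillary electrophoresis fluorescence, DMSO-referenced.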

[2] = ATG_NFI_CIS: Attagene CIS-FACTORIAL HepG2 Assay for human Nuclear Factor I (NFI) (AID 2282989); conditions: HepG2 cis-regulatory reporter, NFI response element transcription; actives raise or lower the signal
Summary of the method: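 Transfected HepG2 liver cells, exposed 24 h, supplied total RNA for oligo(dT) reverse transcription and reporter-specific PCR. Labelled, HpaI-cut fragments were sized by capillary electrophoresis; DMSO set the baseline for bidirectional fitting.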

[3] = molecular target: Myc proto-oncogene protein (Homo sapiens) (UniProt P01106); assay: ATG_Myc_CIS: Attagene CIS-FACTORIAL HepG2 Assay for human Myelocytomatosis (Myc) Proto-Oncogene Transcription Factor (AID 2282990); conditions: HepG2, Attagene cis-reporter transcription factor activity; actives raise or lower the signal
Myc proto-oncogene protein (Homo sapiens), sequence (P01106 whole entry, looked up): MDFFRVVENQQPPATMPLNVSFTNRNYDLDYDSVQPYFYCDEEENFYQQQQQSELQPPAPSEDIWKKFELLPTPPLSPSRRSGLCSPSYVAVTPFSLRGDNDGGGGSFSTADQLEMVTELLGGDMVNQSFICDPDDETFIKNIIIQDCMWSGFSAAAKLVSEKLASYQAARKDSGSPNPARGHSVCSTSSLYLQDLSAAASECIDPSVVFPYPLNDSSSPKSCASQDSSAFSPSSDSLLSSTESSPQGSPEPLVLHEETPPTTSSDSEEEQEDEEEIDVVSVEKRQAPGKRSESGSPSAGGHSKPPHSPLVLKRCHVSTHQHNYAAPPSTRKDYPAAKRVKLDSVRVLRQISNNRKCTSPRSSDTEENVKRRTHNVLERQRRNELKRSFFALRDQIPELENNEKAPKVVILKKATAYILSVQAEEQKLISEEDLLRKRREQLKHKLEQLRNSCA
Summary of the method: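 DMSO-normalised, bidirectionally fitted reporter mRNA signal. HepG2 cells transfected with cis reporter constructs, treated 24 h; transcripts detected by RT-PCR, 6-FAM primer extension and CE.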

[4] = ATG_NRF2_ARE_CIS: Attagene CIS-FACTORIAL HepG2 Assay for human Nuclear Factor Erythroid 2 Related Factor 2 (NFR2) response to Antioxidant Response Elements (ARE) (AID 2282992); conditions: HepG2 Attagene ARE/NRF2 reporter, transcription factor activity; actives raise or lower the signal
Summary of the method: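 Using transiently transfected HepG2 cells exposed for 24 h, reporter mRNA levels were determined by RT-PCR with fluorescent primer extension and capillary electrophoresis, analysed for gain or loss of signal against DMSO.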

[5] = molecular target: human Peroxisome Proliferator-activated Receptor alpha (PPARa), PPARA (gene 5465) (UniProt Q07869); assay: ATG_PPARa_TRANS: Attagene TRANS-FACTORIAL HepG2 Assay for human Peroxisome Proliferator-activated Receptor alpha (PPARa) (AID 2283001; active = hit-call score of the fitted dose curve at least 0.9, where 1 is the maximum;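 as to AC50: potency for gain of reporter signal over DMSO so agonist or activator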)
human Peroxisome Proliferator-activated Receptor alpha (PPARa), PPARA (gene 5465), sequence (Q07869 whole entry, looked up, the tested form may be a part): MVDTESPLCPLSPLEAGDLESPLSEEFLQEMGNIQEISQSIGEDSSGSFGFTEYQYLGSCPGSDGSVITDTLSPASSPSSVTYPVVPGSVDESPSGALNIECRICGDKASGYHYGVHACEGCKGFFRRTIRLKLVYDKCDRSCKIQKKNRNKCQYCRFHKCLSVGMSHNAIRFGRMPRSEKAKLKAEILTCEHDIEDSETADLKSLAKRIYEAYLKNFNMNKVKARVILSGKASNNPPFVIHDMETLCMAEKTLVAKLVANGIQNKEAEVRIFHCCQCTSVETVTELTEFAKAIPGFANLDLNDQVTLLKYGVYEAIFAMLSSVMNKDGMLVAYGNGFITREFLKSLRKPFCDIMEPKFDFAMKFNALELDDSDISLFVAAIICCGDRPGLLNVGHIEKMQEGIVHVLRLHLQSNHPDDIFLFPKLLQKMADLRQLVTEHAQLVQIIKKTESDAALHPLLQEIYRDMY
Summary of the method: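 Exposure: 24 h, transiently transfected HepG2 cells. Endpoint: GAL4-UAS reporter mRNA, RT-PCR with capillary electrophoresis fluorescence. Baseline: DMSO; increases fitted.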

[6] = molecular target: Nuclear receptor subfamily 1 group I member 2 (Homo sapiens) (UniProt O75469); assay: ATG_PXR_TRANS: Attagene TRANS-FACTORIAL HepG2 Assay for human Pregnane X Receptor (PXR) (AID 2283008; active = hit-call score of the fitted dose curve at least 0.9, where 1 is the maximum)
Nuclear receptor subfamily 1 group I member 2 (Homo sapiens), sequence (O75469 whole entry, looked up, the tested form may be a part): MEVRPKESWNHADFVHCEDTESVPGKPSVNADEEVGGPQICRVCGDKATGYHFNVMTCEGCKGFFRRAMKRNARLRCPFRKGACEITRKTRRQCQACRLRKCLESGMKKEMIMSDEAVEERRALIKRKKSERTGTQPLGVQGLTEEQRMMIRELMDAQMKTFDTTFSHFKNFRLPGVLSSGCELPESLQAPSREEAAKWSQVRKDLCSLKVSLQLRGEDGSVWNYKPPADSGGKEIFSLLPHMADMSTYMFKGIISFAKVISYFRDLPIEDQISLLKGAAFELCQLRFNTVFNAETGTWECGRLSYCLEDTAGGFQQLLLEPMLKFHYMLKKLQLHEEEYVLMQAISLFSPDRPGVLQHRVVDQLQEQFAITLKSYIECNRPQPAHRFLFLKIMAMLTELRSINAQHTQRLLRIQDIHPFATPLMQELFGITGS
Summary of the method: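 Multiplexed TRANS reporter panel in HepG2; this component tracks PXR-Gal4-driven reporter mRNA after 24 h dosing, measured by RT-PCR with capillary electrophoresis fluorescence, fitted against DMSO.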

[7] = molecular target: human RAR-related Orphan Receptor beta (RORb), RORB (gene 6096) (UniProt Q92753); assay: ATG_RORb_TRANS: Attagene TRANS-FACTORIAL HepG2 Assay for human RAR-related Orphan Receptor beta (RORb) (AID 2283010; active = hit-call score of the fitted dose curve at least 0.9, where 1 is the maximum)
human RAR-related Orphan Receptor beta (RORb), RORB (gene 6096), sequence (Q92753 whole entry, looked up, the tested form may be a part): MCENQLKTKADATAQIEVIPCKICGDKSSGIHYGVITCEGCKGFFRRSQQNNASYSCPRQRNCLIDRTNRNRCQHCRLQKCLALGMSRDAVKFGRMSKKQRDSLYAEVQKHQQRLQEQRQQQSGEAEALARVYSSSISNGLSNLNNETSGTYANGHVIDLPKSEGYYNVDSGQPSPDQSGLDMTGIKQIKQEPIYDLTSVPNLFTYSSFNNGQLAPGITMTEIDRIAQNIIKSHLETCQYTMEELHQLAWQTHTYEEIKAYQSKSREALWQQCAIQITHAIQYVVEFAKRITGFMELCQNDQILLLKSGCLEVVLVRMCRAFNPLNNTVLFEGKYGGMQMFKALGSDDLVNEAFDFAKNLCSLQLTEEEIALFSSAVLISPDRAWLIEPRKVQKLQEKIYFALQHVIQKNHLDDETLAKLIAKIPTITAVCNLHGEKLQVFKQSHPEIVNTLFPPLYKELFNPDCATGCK
Summary of the method: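 Multiplexed transcription-factor reporter assay: HepG2 cells transiently carrying NR-Gal4/GAL4-UAS constructs, 24 h treatment, mRNA quantified by RT-PCR plus capillary electrophoresis fluorescence; activity scored as induction over DMSO.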

[8] = ATG_Oct_MLP_CIS: Attagene CIS-FACTORIAL HepG2 Assay for human Octamer-Binding Transcription Factor (Oct) (AID 2282993); conditions: HepG2 Attagene cis-factorial Oct reporter, mRNA; actives raise or lower the signal
Summary of the method: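 Using HepG2 cells bearing transfected cis-reporter constructs, mRNA induction was read after 24 h by fluorescent RT-PCR and capillary electrophoresis, with DMSO defining baseline for gain- or loss-of-signal fits.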

[9] = molecular target: Cellular tumor antigen p53 (Homo sapiens) (UniProt P04637); assay: ATG_p53_CIS: Attagene CIS-FACTORIAL HepG2 Assay for human p53 Transcription Factor (AID 2282994); conditions: HepG2 p53 cis-element reporter, Attagene mRNA; actives raise or lower the signal
Cellular tumor antigen p53 (Homo sapiens), sequence (P04637 whole entry, looked up, the tested form may be a part): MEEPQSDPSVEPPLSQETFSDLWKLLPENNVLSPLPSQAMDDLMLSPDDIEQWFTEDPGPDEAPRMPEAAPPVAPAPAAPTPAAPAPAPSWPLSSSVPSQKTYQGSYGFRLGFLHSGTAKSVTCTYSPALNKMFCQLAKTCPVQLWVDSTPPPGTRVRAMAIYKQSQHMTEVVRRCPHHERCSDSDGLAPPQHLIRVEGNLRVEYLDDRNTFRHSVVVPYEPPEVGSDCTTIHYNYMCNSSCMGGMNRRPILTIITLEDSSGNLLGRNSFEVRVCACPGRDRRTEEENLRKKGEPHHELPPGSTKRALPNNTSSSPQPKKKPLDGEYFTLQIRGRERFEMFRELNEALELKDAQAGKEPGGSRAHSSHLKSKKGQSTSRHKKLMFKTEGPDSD
Summary of the method: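 In HepG2 cells, reporter transcription units under cis-regulatory promoters were transiently introduced. Following 24 h treatment, RNA was processed to labelled, digested cDNA fragments read by capillary electrophoresis; fitting was bidirectional versus DMSO.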

[10] = molecular target: human Peroxisome Proliferator-activated Receptor delta (PPARd), PPARD (gene 5467) (UniProt Q03181); assay: ATG_PPARd_TRANS: Attagene TRANS-FACTORIAL HepG2 Assay for human Peroxisome Proliferator-activated Receptor delta (PPARd) (AID 2283002; active = hit-call score of the fitted dose curve at least 0.9, where 1 is the maximum)
human Peroxisome Proliferator-activated Receptor delta (PPARd), PPARD (gene 5467), sequence (Q03181 whole entry, looked up, the tested form may be a part): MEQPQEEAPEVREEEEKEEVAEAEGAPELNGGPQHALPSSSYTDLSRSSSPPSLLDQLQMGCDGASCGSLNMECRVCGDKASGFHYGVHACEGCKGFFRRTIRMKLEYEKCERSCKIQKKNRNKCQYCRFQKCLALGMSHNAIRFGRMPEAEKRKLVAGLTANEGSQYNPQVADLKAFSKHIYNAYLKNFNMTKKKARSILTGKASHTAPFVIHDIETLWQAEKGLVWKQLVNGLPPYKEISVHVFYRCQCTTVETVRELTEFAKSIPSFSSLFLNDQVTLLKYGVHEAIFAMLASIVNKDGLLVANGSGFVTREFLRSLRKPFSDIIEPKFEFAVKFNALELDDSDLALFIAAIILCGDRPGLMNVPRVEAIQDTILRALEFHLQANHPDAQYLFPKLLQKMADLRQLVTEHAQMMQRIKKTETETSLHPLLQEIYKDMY
Summary of the method: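 Measured quantity: GAL4-UAS reporter transcript induction in HepG2 after 24 h chemical dosing, with NR-Gal4 chimeras supplied by transient transfection. Detection by RT-PCR and capillary electrophoresis; upward fit against DMSO.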

[11] = molecular target: Peroxisome proliferator-activated receptor gamma (Homo sapiens) (UniProt P37231); assay: ATG_PPARg_TRANS: Attagene TRANS-FACTORIAL HepG2 Assay for human Peroxisome Proliferator-activated Receptor-gamma (PPARg) (AID 2283007; active = hit-call score of the fitted dose curve at least 0.9, where 1 is the maximum)
Peroxisome proliferator-activated receptor gamma (Homo sapiens), sequence (P37231 whole entry, looked up, the tested form may be a part): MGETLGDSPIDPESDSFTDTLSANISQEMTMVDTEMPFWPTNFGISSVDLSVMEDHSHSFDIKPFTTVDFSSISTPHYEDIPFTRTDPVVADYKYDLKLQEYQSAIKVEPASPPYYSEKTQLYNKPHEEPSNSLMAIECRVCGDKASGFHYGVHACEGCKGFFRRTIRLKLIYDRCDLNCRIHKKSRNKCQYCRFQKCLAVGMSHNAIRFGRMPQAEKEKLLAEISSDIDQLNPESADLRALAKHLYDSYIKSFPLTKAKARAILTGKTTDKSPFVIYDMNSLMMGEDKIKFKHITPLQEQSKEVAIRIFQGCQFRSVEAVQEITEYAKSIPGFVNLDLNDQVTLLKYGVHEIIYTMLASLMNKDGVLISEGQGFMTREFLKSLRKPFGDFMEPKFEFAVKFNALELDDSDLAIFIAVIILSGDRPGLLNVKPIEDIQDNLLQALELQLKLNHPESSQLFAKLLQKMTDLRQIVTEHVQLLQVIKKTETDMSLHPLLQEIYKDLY
Summary of the method: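 Chimeric NR-Gal4 transactivation is measured in transiently transfected HepG2 cells by reporter mRNA induction at 24 h. Detection uses RT-PCR with fluorescent labelling and capillary electrophoresis; DMSO defines baseline.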

[12] = ATG_NF_kB_CIS: Attagene CIS-FACTORIAL HepG2 Assay for human Nuclear Factor Kappa B (NF-kB) (AID 2282991); conditions: HepG2 Attagene cis-factorial NF-kB reporter mRNA; actives raise or lower the signal
Summary of the method: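 DMSO served as negative control and baseline for bidirectional curve fitting. Transiently transfected HepG2 cells were dosed for 24 h, then reporter transcripts were measured by RT-PCR with capillary electrophoresis detection.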

[13] = BSK_3C_TissueFactor: BioMAP Diversity Plus: 3C Assay for Tissue Factor Biomarker Activity (AID 2282997); conditions: BioMAP 3C HUVEC, tissue factor biomarker readout; actives raise or lower the signal
Summary of the method: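 HUVEC, 3C system, 24 h post-dose; Tissue Factor by ELISA; bidirectional fit vs DMSO baseline.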

[14] = BSK_3C_uPAR: BioMAP Diversity Plus: 3C Assay for Urokinase-type plasminogen activator receptor (uPAR) Biomarker Activity (AID 2282998); conditions: BioMAP 3C HUVEC, uPAR biomarker ELISA; actives raise or lower the signal
Summary of the method: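 In this endothelial cell-based assay, human umbilical vein primary cells were treated with chemicals and harvested at 24 h. uPAR was quantified using ELISA, with gains or losses fitted relative to DMSO controls.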

[15] = BSK_4H_Eotaxin3: BioMAP Diversity Plus: 4H Assay for Eotaxin 3 Biomarker Activity (AID 2283000); conditions: primary human endothelial cells (HUVEC); actives raise or lower the signal
Summary of the method: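 Readout is Eotaxin-3 (CCL26) level by ELISA in primary human umbilical vein endothelial cells harvested 24 h after chemical exposure; activity fitted in both directions against DMSO control.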

[16] = read-out: Intercellular Adhesion Molecule 1 (ICAM1), ICAM1 (gene 3383); assay: BSK_3C_ICAM1: BioMAP Diversity Plus: 3C Assay for Intercellular Adhesion Molecule 1 (ICAM1) Biomarker Activity (AID 2283003); conditions: primary human endothelial cells (HUVEC); actives raise or lower the signal
Summary of the method: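 Using DMSO as baseline, bidirectional curve fitting was applied to ICAM-1 ELISA signals from HUVEC in the 3C system, measured 24 h after compound addition.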

[17] = BSK_3C_Proliferation: Cell Proliferation Assessment in the BioMAP Diversity Plus: 3C Assay (AID 2283006); conditions: primary human endothelial cells (HUVEC);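 also: potency may reflect either rise or fall in cell number versus DMSO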
Summary of the method: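 Measured here: sulforhodamine B (0.1%) staining of TCA-fixed sub-confluent umbilical vein endothelial cultures 48 h post-dosing, absorbance 560 nm. DMSO served as negative control and baseline; both signal gain and loss were modelled.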

Measured: AC50

N#CCCNCCC#N
inactive: [1] | [2] | [3] | [4] | [5] | [6] | [7]

CC/C=C\CCOC(C)OCC (stereo not given)
inactive: [1] | [2] | [3] | [8] | [9] | [5] | [10] | [11] | [6] | [7]

COC(=O)C(C)Oc1ccc(Oc2ncc(C(F)(F)F)cc2Cl)cc1 (stereo not given)
active: [1] 137 µM | [11] 48.9 µM | [6] 40.6 µM
inactive: [2] | [3] | [4] | [9] | [5] | [10] | [7]

CCCCCCCOC(C)=O
inactive: [1] | [2] | [3] | [4] | [8] | [9] | [10] | [11] | [6]

O=C1CCCCCCCCCCCC(=O)OCCO1
active: [5] 54.3 µM
inactive: [1] | [2] | [3] | [4] | [8] | [11] | [6] | [7]

CCCCCCCCCCCCS
inactive: [1] | [2] | [12] | [8] | [9] | [5] | [11] | [6] | [7]
active: [4] 26.4 µM | [13] 30.7 µM | [14] 26.4 µM | [15] 28 µM | [16] 29.8 µM | [17] 14.4 µM
